Consider 27 compounds from PubChem BioAssay (NCATS).

Several values for one entry are separate records, joined by “and”; a condition that tells them apart may be missing. Equal values may be shown once. Results filed as inconclusive are left out. For part of these data: Entries with a potency or affinity are not part of this list. Activity calls are given as the source filed them.

A short description of assay [1]: qHTS Assay for Identifying Gametocytocidal Compounds (AID 743244; active = well fitted curve in the direction sought with a large enough effect; an effect the other way counts as inactive or inconclusive;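 also: % is scaled to controls: 0 for no effect and ±100 for the full control effect; actives lower the fluorescent signal which means gametocytes are killed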). The following applies: P. falciparum 3D7 stage III-V gametocytes, alamarBlue, 72 h; max response: stronger effect = lower value. An outline of the steps:
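In this qHTS viability screen, late-stage 3D7 gametocytes are incubated with compound for 72 h, then with alamarBlue for 24 h; reduced resorufin fluorescence marks killing.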

The conditions of assay [2]: Ebola virus entry assay, blue channel fluorescence.
For assay [3] the following is noted: Ebola virus entry assay, green fluorescence channel.
The conditions of assay [4]: Ebola virus entry assay, ratio channel readout.
For assay [5] the following is noted: Ebola virus entry assay, blue channel fluorescence. The source holds these as a separate data set.
For assay [6] the following is noted: Ebola virus entry assay, reporter ratio channel; AC50: Channel type: primary unless noted; outcome: Channel type: primary unless noted.
Assay [7] can be described thus: qHTS profiling of the MIPE4 collection as inhibitors of Plasmodium falciparum (3D7) proliferation (AID 743344; call rule not given here;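 also: scaled between DMSO vehicle wells and 0.29 µM artemisinin as full inhibition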). The following applies: P. falciparum 3D7 in erythrocytes, SYBR Green DNA fluorescence, 72 h; at 28.5 µM (top of the series) unless noted. Summed up:
(§1)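 Erythrocytes infected with P. falciparum (0.3% parasitemia, 2.5% hematocrit) incubated with compounds 72 h at 37 C, 5% CO2. Lysis with saponin/Triton buffer containing SYBR Green I, overnight at room temperature in the dark; DNA fluorescence (485/535 nm) normalised to 0.29 uM artemisinin and DMSO.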
(In qHTS, concentration-response curves come from the screen itself.)

Assay [8] in a line: qHTS profiling of the MIPE4 collection as inhibitors of Plasmodium falciparum (DD2) proliferation (AID 743345; call rule not given here). To be noted: P. falciparum Dd2 in erythrocytes, SYBR Green DNA, 72 h; at 28.5 µM (top of the series) unless noted. An outline of the steps: as §1
The nature of assay [9]: qHTS profiling of the MIPE4 collection as inhibitors of Plasmodium falciparum (DD2) proliferation (Rep 2) (AID 743346; call rule not given here). To be noted: P. falciparum Dd2 in erythrocytes, SYBR Green DNA, 72 h; at 28.5 µM (top of the series) unless noted. Summed up:
as §1

A short description of assay [10]: qHTS profiling of the MIPE4 collection as inhibitors of Plasmodium falciparum (HB3) proliferation (AID 743347; call rule not given here;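 also: plate controls were DMSO vehicle wells for no effect and artemisinin wells for full effect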). The following applies: P. falciparum HB3 in erythrocytes, SYBR Green DNA, 72 h; at 28.5 µM (top of the series) unless noted. Summed up: as §1
Assay [11] can be described thus: qHTS assay for cell viability of HEK293 cells (AID 743288; active = well fitted curve in the direction sought with a large enough effect; an effect the other way counts as inactive or inconclusive; also: % is scaled to controls: 0 for no effect and ±100 for the full control effect; nearly all actives have a fitted effect of over 50% in size). To be noted: ATP luminescence (CellTiter-Glo), 18 h, stronger effect = lower value. An outline of the steps:
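Parental HEK293 cells were seeded at 2,000 cells/well, rested at least 5 h at 37 C, then exposed to compounds in DMSO for 18 h at 37 C. Viability was read as ATP-dependent luciferase luminescence after 30 min at room temperature.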

A short description of assay [12]: qHTS assay for cell viability of the p53RE-bla HCT-116 cell line (AID 743292; active = well fitted curve in the direction sought with a large enough effect; an effect the other way counts as inactive or inconclusive; also: % is scaled to controls: 0 for no effect and ±100 for the full control effect; nearly all actives have a fitted effect of over 55% in size). An outline of the steps:
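Intracellular ATP of p53RE-bla HCT-116 cells measured by luciferase luminescence following 16 h compound incubation at 37 C; DMSO-only wells served as vehicle controls.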

As to `Cc1nnc2n1-c1ccc(Cl)cc1C(c1ccccc1)=NC2`, in [1], the max response is 35.3% (inactive). Also, the outcome in [2], in assay [3], in assay [4] and in assay [5] was inactive.
Consider `O=C1Nc2ccc(Cl)cc2C(c2ccccc2)=NC1O` (configuration not stated), for which the max response in assay [1] is 6.98% (inactive) and -4.42% (inactive). In addition, the result in [2], in assay [3], in assay [4] and in [5] was inactive.
The AC50 is the midpoint of the concentration-response curve, whichever way the signal moves. Take `CC[C@H]1OC(=O)[C@H](C)[C@@H](O[C@H]2C[C@@](C)(OC)[C@@H](O)[C@H](C)O2)C(C)[C@@H](O[C@@H]2O[C@H](C)C[C@H](N(C)C)[C@@H]2O)[C@](C)(OC)C[C@@H](C)C(=O)[C@H](C)[C@@H](O)[C@]1(C)O` (some centres not stated): the AC50 in assay [2] was 7.94 µM (active); in assay [4], 7.95 µM (active). Besides, the call in [3] was inactive. The outcome in assay [6] is “inactive [Channel type: confirmation]”.
Compound `Nc1ccn(C[C@@H](CO)OCP(=O)(O)O)c(=O)n1` registered a parasite growth, % of DMSO control in assay [7] of 94% [at 9.64 µM]. The parasite growth remaining, % of DMSO control (lower = more inhibition) in assay [8] amounted to 103% [at 9.64 µM]. For the same compound, the parasite growth, % of control (lower = inhibition) in assay [9] was 97.9% [at 9.64 µM]. Also, the growth, % of control in assay [10] stood at 81.6% [at 9.64 µM]. The result in [2], in [3], in assay [4] and in assay [5] was inactive.
For the compound `CC(=O)N=c1sc(S(N)(=O)=O)nn1C`, the compound was classed as inactive in assay [2], in assay [3], in assay [4] and in [5].
As to `CC(C)C[C@H](CN)CC(=O)O`, the max response in assay [1] was 2.29% (inactive). In assay [9], the parasite growth, % of control (lower = inhibition) amounted to 89%. For the same compound, the outcome in [2], in [3], in assay [4] and in [5] was inactive.
`CN[C@H](CC(C)C)C(=O)N[C@H]1C(=O)N[C@@H](CC(N)=O)C(=O)N[C@H]2C(=O)N[C@H]3C(=O)N[C@H](C(=O)N[C@@H](C(=O)O)c4cc(O)cc(O)c4-c4cc3ccc4O)[C@H](O)c3ccc(c(Cl)c3)Oc3cc2cc(c3O[C@@H]2O[C@H](CO)[C@@H](O)[C@H](O)[C@H]2O[C@H]2C[C@](C)(N)C(O)[C@H](C)O2)Oc2ccc(cc2Cl)[C@H]1O` (some centres not stated): the call in [2], in [3], in assay [4] and in assay [5] was inactive.
As to `CC(C)c1nc(N(C)S(C)(=O)=O)nc(-c2ccc(F)cc2)c1/C=C/C(O)CC(O)CC(=O)O` (configuration not stated), the compound was classed as inactive in [2], in assay [3], in assay [4] and in assay [5].
As for `Cc1nnc(C(C)C)n1C1C[C@H]2CC[C@@H](C1)N2CC[C@H](NC(=O)C1CCC(F)(F)CC1)c1ccccc1` (some centres not stated), the compound was classed as inactive in assay [2], in assay [3], in assay [4] and in [5]. In addition, the outcome in assay [6] is “inactive [Channel type: confirmation]”.
Turning to `CC(=O)N1CCN(c2ccc(OC[C@H]3CO[C@](Cn4ccnc4)(c4ccc(Cl)cc4Cl)O3)cc2)CC1`, in assay [1], the max response is 0.452% (inactive). For the same compound, in assay [8], the parasite growth remaining, % of DMSO control (lower = more inhibition) was 34.2%. The parasite growth, % of control (lower = inhibition) in assay [9] came to 31%. Besides, the result in assay [2], in assay [3], in assay [4] and in assay [5] was inactive.
Take `O=P(O)(O)C(O)(Cn1ccnc1)P(=O)(O)O`: the parasite growth remaining, % of DMSO control (lower = more inhibition) in [8] turned out to be 90.7% [at 9.64 µM]. The growth, % of control in assay [10] is 72.4% [at 9.64 µM]. Also, the compound was classed as inactive in [2], in [3], in assay [4] and in assay [5].
For `CC[C@H](C)C(=O)O[C@H]1C[C@H](O)C=C2C=C[C@H](C)[C@H](CC[C@@H](O)C[C@@H](O)CC(=O)O)[C@H]21`, the result in assay [2], in [3], in assay [4] and in assay [5] was inactive.
For `C#CCC(Cc1cnc2nc(N)nc(N)c2n1)c1ccc(C(=O)N[C@@H](CCC(=O)O)C(=O)O)cc1` (some centres not stated), the compound was classed as inactive in assay [2], in [3], in assay [4] and in assay [5].
`C=C1C(=C/C=C2\CCC[C@]3(C)[C@@H]([C@H](C)CCCC(C)(C)O)CC[C@@H]23)C[C@@H](O)C[C@@H]1O`: the call in [2], in assay [3], in [4] and in assay [5] was inactive.
As for `Cc1nnc2n1-c1ccc(Cl)cc1C(c1ccccc1Cl)=NC2`, in assay [1], the max response was -0.695% (inactive). In addition, the result in assay [2], in [3], in assay [4] and in assay [5] was inactive.
Take `CN1C(=O)CC(=O)N(c2ccccc2)c2cc(Cl)ccc21`: the max response in assay [1] is 16.1% (inactive). The call in assay [2], in assay [3], in [4] and in assay [5] was inactive.
For the compound `CC(=O)NC[C@H]1CN(c2ccc(N3CCOCC3)c(F)c2)C(=O)O1`, the compound was called inactive in [2], in assay [3], in assay [4] and in assay [5].
Turning to `CCOC(=O)C1=C[C@@H](OC(CC)CC)[C@H](NC(C)=O)[C@@H](N)C1`, in assay [7], the parasite growth, % of DMSO control came out at 91.3%. The parasite growth remaining, % of DMSO control (lower = more inhibition) in [8] is 97.7%. Also, the parasite growth, % of control (lower = inhibition) in [9] came to 101%. Besides, in assay [10], the growth, % of control stood at 98.6%. In addition, the compound was called inactive in assay [2], in [3], in assay [4] and in [5].
`C[N+]1(C)[C@@H]2CC(OC(=O)C(O)(c3cccs3)c3cccs3)C[C@H]1[C@@H]1O[C@@H]12` (some centres not stated): the call in [2], in [3], in assay [4] and in [5] was inactive.
As to `CN1C(=O)OC(C)(C)C1=O`, the compound was classed as inactive in [2], in assay [3], in assay [4] and in assay [5].
Regarding `Clc1ccc2c(c1)C(c1ccccc1)=NCc1nncn1-2`, the max response in assay [1] was 5.88% (inactive). Moreover, the outcome in [2], in assay [3], in assay [4] and in assay [5] was inactive.
With `CCCCCCCN(CC)CCCC(O)c1ccc(NS(C)(=O)=O)cc1` (configuration not stated), the outcome in assay [2], in assay [3], in assay [4] and in assay [5] was inactive.
Turning to `C[C@]1(O)CC[C@H]2[C@@H]3CCC4=CC(=O)CC[C@]4(C)[C@@]3(F)[C@@H](O)C[C@@]21C`, the max response in assay [1] is 8.13% (inactive); in assay [11], -0.591% (inactive). Also, in [12], the Potency result was “inactive”. Also, the compound was classed as inactive in assay [2], in assay [3], in [4] and in assay [5].
Turning to `CCCCC[C@H](O)/C=C/[C@@H]1[C@H]2C/C(=C/CCCC(=O)O)O[C@H]2C[C@H]1O`, the outcome in assay [2], in [3], in [4] and in [5] was inactive.
For the compound `CO[C@H]1C[C@@H]2CC[C@@H](C)[C@@](O)(O2)C(=O)C(=O)N2CCCC[C@@H]2C(=O)O[C@H]([C@H](C)C[C@@H]2CC[C@H](OCCO)[C@H](OC)C2)CC(=O)[C@H](C)C=C(C)[C@@H](O)[C@@H](OC)C(=O)[C@H](C)C[C@H](C)C=CC=CC=C1C`, the outcome in [2], in assay [3] and in assay [4] was inactive. Besides, the outcome in assay [6] was “inactive [Channel type: confirmation]”.
With `OC[C@H]1O[C@@H](n2cnc3c2NC=NC[C@H]3O)C[C@@H]1O`, the result in assay [2], in assay [3], in assay [4] and in assay [5] was inactive.
`CO/N=C(\C(=O)N[C@@H]1C(=O)N2C(C(=O)O)=C(C[N+]3(C)CCCC3)CS[C@H]12)c1csc(N)n1`: the compound was called inactive in assay [2], in assay [3], in assay [4] and in assay [5].
